This note sets out measurements from PubChem BioAssay (Tox21).

Test [1] can be described thus: Nuclear factor erythroid 2-related factor 2/antioxidant responsive element (Nrf2/ARE) small molecule agonists: qHTS cell viability counter screen in human keratinocytes (AID 1919968; active means well fitted curve in the direction sought with a large enough effect in the repeat runs; an effect the other way counts as inactive or inconclusive; further: nearly all actives have a fitted effect of over 55% in size; further: potency means the concentration at half of the fitted maximal effect). The gist of the method: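 Viability counter-screen: KeratinoSens reporter cells, DMSO-delivered compounds, 23 h at 37 C, CellTiter-Fluor fluorescence.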
(In general: In qHTS, concentration-response curves come from the screen itself.)

The nature of test [2]: Nuclear factor erythroid 2-related factor 2/antioxidant responsive element (Nrf2/ARE) small molecule agonists: luciferase reporter gene qHTS assay in human keratinocytes (AID 1919969). Further: nearly all actives have a fitted effect of over 35% in size. Further: potency means the concentration at half of the fitted maximal effect.
Test [3] addresses Gonadotropin-releasing hormone receptor (Homo sapiens) (UniProt P30968). As to the kind of experiment: Human gonadotropin-releasing hormone receptor (GnRHR) small molecule agonists, calcium flux assay in GnRHR-HEK293 cells (AID 1920063). Further: nearly all actives have a fitted effect of over 35% in size. The gist of the method:
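Tox21-format agonist screen using human GnRHR-expressing HEK293 cells and a fluorescent calcium dye; kinetic 3-min fluorescence reading after compound addition, 15-point concentration series run in triplicate.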
On the technique in general: Calcium flux is commonly read through the fluorescence of an indicator in the cells.

In test [4] the target is KiSS-1 receptor (Homo sapiens) (UniProt Q969F8). As to the kind of experiment: Human kisspeptin (KISS1R) small molecule agonists, calcium flux assay in KISS1R-HEK293 cells (AID 1920064; active means well fitted curve in the direction sought with a large enough effect in the repeat runs; an effect the other way counts as inactive or inconclusive). The gist of the method:
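Intracellular calcium mobilization in KISS1R-HEK293 cells was recorded by fluorescence (Ex/Em 480/540) for 3 min following compound addition to cells pre-loaded 1 h with calcium dye.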

Test [5] is described as follows: G protein-coupled receptor (GPCR) small molecule agonists, calcium flux assay: HEK293 wild type cell line counter screen (AID 1920065). The gist of the method: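 In this agonist-mode screen, ATP is the positive control and DMSO the vehicle. Cells grow 18 h before a 1 h dye incubation at 37 C; signal is taken at Ex/Em 480/540 over 3 min.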
The nature of test [6]: p53 small molecule agonists, cell-based qHTS assay with human liver microsomes (AID 1963577).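 Further: p53 response element beta-lactamase reporter cells with liver microsomes plus NADPH.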 The gist of the method: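 With metabolic activation: human liver microsomes (0.5 mg/mL final) plus NADPH (0.5 mg/mL final) added alongside compounds to p53RE-bla cells; 16 h 37 C exposure; beta-lactamase read by LiveBLAzer fluorescence.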
Test [7] is described as follows: p53 small molecule agonists, cell-based qHTS assay with rat liver microsomes (AID 1963578). The gist of the method: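 Metabolic activation by rat liver microsomes and NADPH, each 0.5 mg/mL final, added right after compounds to p53RE-bla reporter cells (4,000/well, plated 5 h earlier). 16 h at 37 C, then LiveBLAzer substrate for 2 h at room temperature in the dark; fluorescence read-out.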

Test [8] can be described thus: p53 small molecule agonists, cell-based qHTS assay with human liver microsomes: qHTS cell viability counter screen (AID 1963579). Further: nearly all actives have a fitted effect of over 45% in size. The gist of the method: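 Metabolic activation used human liver microsomes and NADPH, both 0.5 mg/mL final, over 16 hours at 37 C on p53RE-bla cells (4,000/well). Cytotoxicity measured by CellTiter-Glo luminescence, 30 min at room temperature.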

Test [9] can be described thus: p53 small molecule agonists, cell-based qHTS assay with rat liver microsomes: qHTS cell viability counter screen (AID 1963580). Further: nearly all actives have a fitted effect of over 45% in size. The gist of the method:
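p53RE-bla HCT-116 cells were exposed 16 h at 37 C to compounds with rat liver microsomes (0.5 mg/mL) and NADPH (0.5 mg/mL). Viability was measured in the same wells as ATP content by CellTiter-Glo luminescence.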

Test [10] in a line: p53 small molecule agonists, cell-based qHTS assay: qHTS cell viability counter screen (AID 1963581). Further: nearly all actives have a fitted effect of over 45% in size. The gist of the method:
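Compounds are pinned onto HCT-116 p53RE-bla cells and left 16 h at 37 C. Following the reporter FRET read, ATP is quantified by CellTiter-Glo luminescence after 30 min at room temperature.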

The nature of test [11]: p53 small molecule agonists, cell-based qHTS assay (AID 1963582; active means well fitted activation curve with a large enough effect in the signal ratio in the repeat runs, not every such curve was filed as active; the % refers to the signal ratio). The gist of the method: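 Agonist activity was scored from beta-lactamase FRET fluorescence in p53RE-bla cells treated 16 h at 37 C with compounds in DMSO, substrate incubation being 2 h at room temperature.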
The target of test [12] is 5-hydroxytryptamine receptor 2A (Homo sapiens) (UniProt P28223). As to the kind of experiment: 5-hydroxytryptamine receptor 2A (HTR2A) small molecule antagonists, cell-based qHTS assay (AID 1963586). Further: nearly all actives have a fitted effect of over 45% in size. The gist of the method:
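Antagonist-mode intracellular calcium assay: DOI (4 nM) added after 5 min compound pre-incubation at room temperature to dye-loaded HTR2A-CHO cells. Fluorescence followed for 3 min, sampled every second.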

Test [13] shares this target. As to the kind of experiment: 5-hydroxytryptamine receptor 2A (HTR2A) small molecule agonists, cell-based qHTS assay (AID 1963587). Further: nearly all actives have a fitted effect of over 30% in size. The gist of the method:
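CHO cells stably expressing human HTR2A, plated 18 h, loaded with calcium dye 1 h at 37 C. Agonist mode: compounds added and intracellular calcium fluorescence recorded kinetically for 2 min at 1 sec intervals.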

Test [14] has as its target Muscarinic acetylcholine receptor M1 (Homo sapiens) (UniProt P11229). As to the kind of experiment: Cholinergic receptor muscarinic 1 (CHRM1) small molecule antagonists, cell-based qHTS assay (AID 1963588). Further: nearly all actives have a fitted effect of over 40% in size. The gist of the method:
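CHRM1-CHO calcium-flux assay, antagonist mode. Cells were seeded 18 h, dye-loaded 1 h at 37 C and given compound for 5 min at RT, then acetylcholine was added at 50nM. FDSS fluorescence was read 3 min; 15 concentrations, three runs.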

The target is the same in test [15]. As to the kind of experiment: Cholinergic receptor muscarinic 1 (CHRM1) small molecule agonists, cell-based qHTS assay (AID 1963589). Further: nearly all actives have a fitted effect of over 35% in size. The gist of the method: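 Stable CHRM1-CHO cells (human receptor) were incubated 18 h, dye-loaded for 1 h at 37 C and exposed to test compounds for agonist activity, with calcium-dependent fluorescence followed kinetically.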
Test [16] is described as follows: cAMP Responsive Elements (CRE) small molecule agonists, cell-based qHTS assay (AID 1963590). The gist of the method:
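FRET-based beta-lactamase readout (LiveBLAzer B/G, 2 h RT) quantified CRE activation in HEK 293T CRE-bla cells after 3 h treatment with DMSO-dissolved compounds.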

Test [17] in a line: cAMP Responsive Elements (CRE) small molecule antagonists, cell-based qHTS assay (AID 1963591; active means well fitted inhibition curve with a large enough effect in the signal ratio in the repeat runs, not every such curve was filed as active; the % refers to the signal ratio). The gist of the method: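 qHTS in CRE-bla HEK 293T cells: compound in DMSO, then 0.25 uM NKH477 (final), 3 h at 37 °C/5% CO2; beta-lactamase FRET read-out after 2 h substrate incubation.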
The target of test [18] is Beta-2 adrenergic receptor (Homo sapiens) (UniProt P07550). As to the kind of experiment: Adrenergic beta2 receptor (ADRB2) small molecule antagonists, cell-based qHTS assay (AID 1963592). Further: series mostly up to about 92 µM; nearly all actives have a fitted effect of over 50% in size. The gist of the method:
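Cells (CHO, stable ADRB2 overexpression) incubated 18-20hr at 37C; compounds added from DMSO; agonist mix (1nM isoproterenol, 100uM IBMX, 25uM Ro-20-1724) added; 0.5hr RT; d2-cAMP and anti-cAMP-cryptate added; 1hr RT; 665/615 nm read.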

For test [19], the target named is D(2) dopamine receptor (Homo sapiens) (UniProt P14416). As to the kind of experiment: Dopamine D2 receptor (DRD2) small molecule agonists, cell-based qHTS assay (AID 1963594). Further: nearly all actives have a fitted effect of over 35% in size. The gist of the method: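 HEK293 cells stably expressing human DRD2, pre-treated with PDE inhibitor Ro20-1724 (0.1 mM final) and compound 10 min at room temperature, then stimulated with NKH477 (200nM […]) for 30 min. cAMP read by HTRF (665/620 nm).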

The target is the same in test [20]. As to the kind of experiment: Dopamine D2 receptor (DRD2) small molecule antagonists, cell-based qHTS assay (AID 1963595; active means well fitted inhibition curve with a large enough effect in the signal ratio in the repeat runs, with a control signal flat; the % refers to the signal ratio). The gist of the method: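 In this cell-based antagonist screen, compounds act for 10 min at room temperature before a 30 min challenge with 12 nM quinpirole and 200 nM NKH477. cAMP is quantified by HTRF competition in DRD2-HEK293 cells containing 0.1 mM Ro20-1724.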

Unmarked numbers belong to inactive results. Inconclusive results are not listed. The source made the active and inactive calls. Unless noted, the call rests on the fitted dose curve.

D(2) dopamine receptor (Homo sapiens), sequence (P14416 whole entry, looked up): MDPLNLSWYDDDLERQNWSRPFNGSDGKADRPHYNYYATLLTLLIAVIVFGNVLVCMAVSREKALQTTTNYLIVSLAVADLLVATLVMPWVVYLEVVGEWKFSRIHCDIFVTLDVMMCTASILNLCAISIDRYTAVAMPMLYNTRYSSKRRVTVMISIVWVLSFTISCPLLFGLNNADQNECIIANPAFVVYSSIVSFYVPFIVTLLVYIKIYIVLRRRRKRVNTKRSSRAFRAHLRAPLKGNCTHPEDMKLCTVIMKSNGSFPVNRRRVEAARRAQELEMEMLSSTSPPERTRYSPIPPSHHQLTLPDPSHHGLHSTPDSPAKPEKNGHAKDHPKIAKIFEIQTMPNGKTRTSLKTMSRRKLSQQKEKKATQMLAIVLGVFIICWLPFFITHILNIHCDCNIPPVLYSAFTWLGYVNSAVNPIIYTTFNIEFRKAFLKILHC
Beta-2 adrenergic receptor (Homo sapiens), sequence (P07550 whole entry, looked up): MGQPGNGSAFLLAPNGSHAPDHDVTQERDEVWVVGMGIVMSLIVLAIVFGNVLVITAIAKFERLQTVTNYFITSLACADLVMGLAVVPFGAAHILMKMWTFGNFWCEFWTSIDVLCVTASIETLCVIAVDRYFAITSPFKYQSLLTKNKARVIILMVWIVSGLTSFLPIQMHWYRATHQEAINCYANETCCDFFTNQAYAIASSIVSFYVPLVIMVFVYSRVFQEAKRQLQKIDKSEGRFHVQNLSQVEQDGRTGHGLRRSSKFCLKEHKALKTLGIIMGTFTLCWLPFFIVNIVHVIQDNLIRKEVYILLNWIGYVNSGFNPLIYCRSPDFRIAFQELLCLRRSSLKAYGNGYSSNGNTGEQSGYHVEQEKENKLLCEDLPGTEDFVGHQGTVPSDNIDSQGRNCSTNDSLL
KiSS-1 receptor (Homo sapiens), sequence (Q969F8 whole entry, looked up): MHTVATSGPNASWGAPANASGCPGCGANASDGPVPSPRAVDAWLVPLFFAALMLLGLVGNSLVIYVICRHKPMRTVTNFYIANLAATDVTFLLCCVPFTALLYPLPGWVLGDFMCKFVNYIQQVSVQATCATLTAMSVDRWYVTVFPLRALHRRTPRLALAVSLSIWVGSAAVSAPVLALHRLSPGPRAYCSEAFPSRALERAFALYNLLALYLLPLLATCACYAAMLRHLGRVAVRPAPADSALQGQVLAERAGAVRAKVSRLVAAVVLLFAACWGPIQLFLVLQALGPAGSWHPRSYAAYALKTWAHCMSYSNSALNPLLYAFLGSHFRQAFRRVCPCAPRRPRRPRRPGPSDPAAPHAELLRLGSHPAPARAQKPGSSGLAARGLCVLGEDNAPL
Gonadotropin-releasing hormone receptor (Homo sapiens), sequence (P30968 whole entry, looked up): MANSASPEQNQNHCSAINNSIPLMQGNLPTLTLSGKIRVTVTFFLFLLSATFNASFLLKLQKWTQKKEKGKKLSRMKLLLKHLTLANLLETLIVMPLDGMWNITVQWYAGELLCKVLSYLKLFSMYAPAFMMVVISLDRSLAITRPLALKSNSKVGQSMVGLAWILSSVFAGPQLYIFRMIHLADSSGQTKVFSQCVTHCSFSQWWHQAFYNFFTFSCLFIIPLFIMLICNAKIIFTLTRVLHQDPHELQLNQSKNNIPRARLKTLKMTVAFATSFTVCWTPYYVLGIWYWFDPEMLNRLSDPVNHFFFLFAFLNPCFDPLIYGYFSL
Muscarinic acetylcholine receptor M1 (Homo sapiens), sequence (P11229 whole entry, looked up): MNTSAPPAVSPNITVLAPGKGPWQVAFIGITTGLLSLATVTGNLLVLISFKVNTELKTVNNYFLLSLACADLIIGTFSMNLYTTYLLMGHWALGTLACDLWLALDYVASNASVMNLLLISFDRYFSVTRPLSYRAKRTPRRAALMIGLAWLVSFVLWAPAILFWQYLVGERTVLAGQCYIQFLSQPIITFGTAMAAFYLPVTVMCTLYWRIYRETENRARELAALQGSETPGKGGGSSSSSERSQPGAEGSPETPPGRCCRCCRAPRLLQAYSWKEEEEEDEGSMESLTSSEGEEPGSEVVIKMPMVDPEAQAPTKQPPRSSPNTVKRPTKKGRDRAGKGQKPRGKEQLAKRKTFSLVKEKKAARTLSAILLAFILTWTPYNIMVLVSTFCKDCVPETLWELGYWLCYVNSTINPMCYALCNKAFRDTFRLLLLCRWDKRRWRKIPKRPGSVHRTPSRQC
5-hydroxytryptamine receptor 2A (Homo sapiens), sequence (P28223 whole entry, looked up): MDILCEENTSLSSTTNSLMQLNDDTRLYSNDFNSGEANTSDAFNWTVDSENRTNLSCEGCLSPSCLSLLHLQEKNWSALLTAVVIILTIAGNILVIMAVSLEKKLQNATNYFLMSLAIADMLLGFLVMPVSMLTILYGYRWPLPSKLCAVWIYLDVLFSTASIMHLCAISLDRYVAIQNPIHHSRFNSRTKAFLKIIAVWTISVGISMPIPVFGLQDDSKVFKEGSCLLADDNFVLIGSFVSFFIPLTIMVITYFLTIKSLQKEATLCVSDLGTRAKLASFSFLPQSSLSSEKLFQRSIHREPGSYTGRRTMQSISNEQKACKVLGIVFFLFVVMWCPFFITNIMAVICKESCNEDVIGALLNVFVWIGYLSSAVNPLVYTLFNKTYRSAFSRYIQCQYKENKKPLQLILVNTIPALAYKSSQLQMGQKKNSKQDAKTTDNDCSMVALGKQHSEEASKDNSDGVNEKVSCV

Take `Cc1ncc(CNC(=O)N(CCCl)N=O)c(N)n1`: the Potency entry in test [1], in test [2], in test [3], in test [4], in test [5] and in test [6] was “inactive” throughout. Further, the Potency entry in test [7], in test [8], in [9], in test [10], in test [11] and in test [12] was “inactive” throughout. Besides, the Potency entry in [13], in test [14], in [15], in [16], in test [17] and in test [18] was “inactive” in each case. Further, the Potency result in test [19] and in test [20] was “inactive” each time.
As to `Nc1ncc([N+](=O)[O-])s1`, the Potency entry in test [1], in test [2], in test [3], in test [4], in test [5] and in [6] was “inactive” throughout. Further, the Potency result in test [7], in [8], in test [9], in [10], in [11] and in test [12] was “inactive” throughout. The Potency entry in test [13], in [14], in test [15], in [16], in [17] and in test [18] was “inactive” throughout. The Potency entry in test [19] and in test [20] was “inactive” each time.
On to `CN(C)P(=O)(N(C)C)N(C)C`, for which the Potency entry in test [1], in [2], in [3], in [4], in test [5] and in [6] was “inactive” each time. In addition, the Potency result in [7], in test [8], in test [9], in test [10], in [11] and in [12] was “inactive” each time. Also, the Potency result in test [13], in test [14], in test [15], in test [16], in test [17] and in test [18] was “inactive” throughout. The Potency result in test [20] was “inactive”.
In the case of `COP(=O)(O)OC`, the Potency entry in test [1], in test [2], in test [3], in test [4], in test [5] and in test [6] was “inactive” each time. For the same compound, the Potency entry in test [7], in test [8], in [9], in test [10], in [11] and in test [12] was “inactive” throughout. Also, the Potency result in [13], in test [14], in test [15], in test [16], in test [17] and in [18] was “inactive” throughout. In addition, the Potency entry in test [19] and in [20] was “inactive” in each case.
`ClCCN1CCCC1`: the Potency result in test [1], in test [2], in [3], in test [4], in test [5] and in test [6] was “inactive” throughout. Also, the Potency result in test [7], in [8], in test [9], in test [10], in [11] and in test [12] was “inactive” throughout. For the same compound, the Potency entry in test [13], in test [14], in [15], in test [16], in test [17] and in test [18] was “inactive” throughout. In addition, the Potency result in [19] and in test [20] was “inactive” each time.
Regarding `C(=NC1CCCCC1)=NC1CCCCC1`, the Potency in [1] was 54.8 µM (active); in test [2], 30.6 µM (active). The Potency result in test [3], in test [4], in test [5], in test [6], in [7] and in [8] was “inactive” each time. Besides, the Potency entry in test [9], in test [10], in test [11], in test [12], in test [13] and in test [14] was “inactive” in each case. For the same compound, the Potency result in test [15], in test [16], in test [17], in test [18], in test [19] and in test [20] was “inactive” each time.
As to `O=[N+]([O-])c1ccc([As](=O)(O)O)cc1`, the Potency entry in test [1], in test [2], in test [3], in test [4], in test [5] and in test [6] was “inactive” in each case. Also, the Potency result in test [7], in [8], in test [9], in [10], in test [11] and in [12] was “inactive” each time. Besides, the Potency result in [13], in test [14], in test [15], in test [16], in [17] and in [18] was “inactive” throughout. Moreover, the Potency entry in test [19] and in test [20] was “inactive” each time.
